# In PubChem BioAssay AID602248 (The Scripps Research Institute Molecular Screening Center, 2012):
# In all, about 360,000 compounds went through this assay and about 1,700 (0.47%) were called active. Cut-off read from the data, not from the text of the source: active = activation above about 15%; inactive = the rest. For the sample, actives were picked, then their nearest neighbours and some compounds at random.
# Experiment: counter-screen for M1 agonists: effect in parental CHO-K1 cells (AID 602248);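 note: untransfected CHO-K1 host cells lacking M1 receptor as counterscreen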
# Conditions: Fluo-8 calcium fluorescence, at 3 µM, hits give high values, scaled to maximal ATP response, vehicle zero
row,Compound,activation
1,N#Cc1c(-c2ccccc2)c(-c2ccccc2)n[nH]c1=O,-0.04% (inactive)
2,CCOC(=O)COc1ccc(Cl)cc1C1NC(=O)NC(C)=C1C(C)=O (configuration not stated),0.08% (inactive)
3,CC(=O)NC(=S)NNC(=O)c1ccc(Br)cc1,-0.94% (inactive)
4,COc1cc(OC)c(-n2cc(-c3ccc(Cl)cc3)[nH]c2=O)cc1Cl,25.2% (active)
5,Cc1ccc(/C=C(\C#N)C(=O)Nc2cccc3ncccc23)o1,2.57% (inactive)
6,OC(CNCCc1ccc(Cl)cc1Cl)COc1ccccc1 (configuration not stated),16.2% (active)
7,Cc1cccc(C(=O)OCC(=O)Nc2sccc2C(N)=O)c1C,-0.07% (inactive)
8,CCCCC(CC)CNC(=O)C(=O)C1C(=O)Nc2ccccc21 (configuration not stated),-0.65% (inactive)
9,C=CCn1c(SCC(N)=O)nnc1-c1cc2c(s1)CCC(CC)C2 (configuration not stated),0.17% (inactive)
10,CCOC(=O)C1CCN(CCC(=O)Nc2cccc(C)c2)CC1,6.98% (inactive)
11,COc1cccc(N2CCN(C(=O)C3CCCN(S(=O)(=O)c4cnc[nH]4)C3)CC2)c1 (configuration not stated),0.46% (inactive)
12,O=C(c1c(Cl)cccc1Cl)N1CCN(c2cccc3[nH]ccc23)CC1,2.17% (inactive)
13,CC(=O)Nc1c(-c2ccc(C)cc2)nc2ccc(Cl)cn12,-0.07% (inactive)
14,Cc1cccc(NC(=O)N2CCCCCC2)c1C,0.19% (inactive)
15,COc1ccccc1N1CCN(C(=O)c2cn(-c3ccccc3)nc2-c2cccnc2)CC1,4.25% (inactive)
16,O=C(NCCc1ccccn1)c1cc(C(=O)C2CCCCC2)c[nH]1,0.74% (inactive)
17,CCSCc1nc(N)nc(NCCc2ccccc2)n1,15.5% (active)
18,CC(=O)Nc1ccc(NC(=S)NC(=O)c2ccc([N+](=O)[O-])c(C)c2)cc1,1.35% (inactive)
19,Cc1scc(C(=O)NNC(=S)NCc2ccccc2)c1C,1.16% (inactive)

row,Compound,activation
1,CCC(=O)c1cc(F)ccc1OCC(=O)Nc1ccc2c(c1)OCCO2,0.59% (inactive)
2,c1ccc2c(c1)nnn2-c1ccncc1,0.33% (inactive)
3,O=C(NCCCN1CCN(c2ccc(F)cc2)CC1)Nc1ccc([N+](=O)[O-])cc1,15.1% (active)
4,NS(=O)(=O)c1ccc(NC(=O)COC(=O)CCc2c[nH]c3ccccc23)cc1,2.12% (inactive)
5,CCCc1c(C(=O)N/N=C(\C)CCc2ccc(OC)cc2)nnn1-c1nonc1N,0.32% (inactive)
6,CC(C)(c1ccccc1)c1ccc(OCCN2CCCC2)cc1,1.86% (inactive)
7,CN(C)CCCCCN(C)Cc1cc2ccccc2o1,0% (inactive)
8,Cn1c2c(c(=O)n(C)c1=O)C(c1cccc([N+](=O)[O-])c1)Nc1ccccc1O2 (configuration not stated),0.17% (inactive)
9,CCOC(=O)c1c(C)oc(C)c(C(=O)OCC)c1=O,0.16% (inactive)
10,COc1ccc(OCC(O)CNC(=O)Nc2ccc(Cl)cc2)cc1 (configuration not stated),1.9% (inactive)
11,O=C(Cc1ccc(Cl)cc1)NC(=S)Nc1ccccc1O,29.2% (active)
12,CC(=O)Nc1cccc(C(=O)OCC(=O)c2ccc3c(c2)OCO3)c1,3.56% (inactive)
13,O=C(COC(=O)c1cncc(Br)c1)Nc1ccc(S(=O)(=O)N2CCOCC2)cc1,0.85% (inactive)
14,Cc1cc(OCC(=O)NC2CCN(C)CC2)ccc1[N+](=O)[O-],23.7% (active)
15,CC(=O)Oc1ccc(Cn2c(C)c(C(=O)NCc3ccc(C#N)cc3)sc2=O)cc1,31.7% (active)
16,Fc1ccccc1COc1ccccc1CNCc1ccncc1,4.4% (inactive)
17,O=C(O)c1ccc(S(=O)(=O)N2CCOCC2)o1,-0.58% (inactive)
18,COc1ccc(Cl)cc1S(=O)(=O)N1CCC(O)(c2ccc(Cl)cc2)CC1,0.66% (inactive)
19,COc1ccc2c(c1)[C@H]1[C@H](CO2)[C@H](c2ccccc2)[C@]2(C)C(=O)Nc3cc(F)c(F)cc3C(=O)N12,0.27% (inactive)

row,Compound,activation
1,CCN1C(=NCC(C)C)N[C@@H](CCc2ccccc2)[C@H](C(=O)NCC(C)C)[C@H]1C,0.45% (inactive)
2,O=C(/C=C(O)/C=C/c1ccc(O)cc1)/C=C/c1ccc(O)cc1,46.7% (active)
3,COc1cc(/C=C/C(=O)O)cc(S(=O)(=O)Nc2ccccc2C(=O)NCCc2ccccc2)c1OC,-0.11% (inactive)
4,Cc1ccc(CN(Cc2cccnc2)C(=S)Nc2cccc(Cl)c2C)cc1,0.06% (inactive)
5,COC(=O)c1cc(C(=O)OCC(=O)Nc2cc(C)on2)cc([N+](=O)[O-])c1,0.23% (inactive)
6,COc1ccc(C(=O)NC(=S)NNC(=O)CCc2ccccc2)cc1,21.1% (active)
7,O=C(NC1CC1)C1=C[C@H](c2c[nH]c3ccccc23)C[C@H](OCc2ccc(CO)cc2)O1,-0.26% (inactive)
8,Cc1ccc(Oc2cc(NC(=O)CCCn3nc(C)c([N+](=O)[O-])c3C)cc([N+](=O)[O-])c2)cc1,0.22% (inactive)
9,COc1ccc(CC(=O)NC(C)c2ccc(Cl)c(Cl)c2)cc1S(=O)(=O)N1CCOCC1 (configuration not stated),2.98% (inactive)
10,Cc1c(NS(=O)(=O)c2cc(C(=O)NCCc3ccc(F)cc3)cc(Cl)c2Cl)c(=O)n(-c2ccccc2)n1C,-0.45% (inactive)
11,CC1CCCCC12NC(=O)N(CC(=O)OCc1c(F)cccc1Cl)C2=O (configuration not stated),21.8% (active)
12,CS(=O)(=O)/C(C#N)=C/c1cccn1S(=O)(=O)c1ccc([N+](=O)[O-])cc1,0.19% (inactive)
13,CCOc1ccc(CC(=O)NC2CCN(Cc3ccccc3)CC2)cc1,0.21% (inactive)
14,O=C(NNC(=S)NC(=O)c1cn(-c2ccccc2)nc1-c1ccccc1)c1ccncc1,29.6% (active)
15,O=C(NCc1ccccc1)C1CCCN(c2nc3ccsc3c(=O)s2)C1 (configuration not stated),18.9% (active)
16,O=C(CSc1ccc(Cl)cc1)NC1CC1,-0.25% (inactive)
17,O=C(COC(=O)c1ccc(F)cc1)NCC1COc2ccccc2O1 (configuration not stated),1.54% (inactive)
18,N#CC1(Nc2ccc(-c3ccc(Cl)cc3)cc2)CCCC1,0.41% (inactive)
19,C=CCNC(=O)/C=C/c1ccc(C(C)C)cc1,-0.17% (inactive)
